Laboratory results from PubChem BioAssay.
Active and inactive are the calls of the source.

Assays:
[1] = test system: PRMT1 (protein arginine N-methyltransferase 1); assay: PRMT1 binders on small-molecule microarrays, primary screen, biochemical, small-molecule microarray, 635 nm fluorescence (AID 1088); details: small-molecule microarray binding, higher = more signal;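 also: binding of Prmt1 protein to compounds spotted on small-molecule microarray slides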
[2] = yeast growth modulation, basal conditions, primary screen, YJM789 clinical isolate, OD600, 24 h (AID 1089);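 also: growth of clinical yeast isolate S. cerevisiae YJM 789 seeded 1000 cells per well; test concentration not given here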; details: S. cerevisiae YJM789 growth, higher = more signal, called active from +8 up or from −8 down
[3] = fission yeast growth modulation, primary screen, strain 972, OD600, 24 h, no modulator (AID 1090);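 also: basal condition with compound alone and no growth modifier present; test concentration not given here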; details: S. pombe 972 growth, higher = more signal, called active from +8 up or from −8 down
[4] = S. cerevisiae growth modulation with rapamycin, primary screen, strain BY4716, OD600, 96 h (AID 1091); details: higher = more signal, called active from +8 up or from −8 down; also: test concentration not given here
[5] = target: Torsin-1A-interacting protein 2 (Homo sapiens) (UniProt Q8NFQ8); assay: LULL1 binders on small-molecule microarray, primary screen, cell lysate, human LULL1 lysate, 635/667 nm fluorescence (AID 1092); details: hLULL1 lysate binding, 635 nm fluorescence, higher = more signal;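 also: probe is lysate of COS7 cells overexpressing human LULL1; score merges per-feature 667 nm fluorescence with signal-to-noise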
[6] = E. coli growth modulation, two-sided OD650, primary screen, E. coli filamentation project, strain DRC41, 24 h (AID 1093); details: OD650, 24 h, higher = more signal, called active from +8 up or from −8 down;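 also: MC1000 strain lacking acrAB efflux and sulA so SOS filamentation is blocked; test concentration not given here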
[7] = small-molecule microarray binders of probe aLefty2, primary screen, biochemical, biotinylated probe, 635/667 nm fluorescence (AID 1094); details: higher = more signal;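 also: score merges spot fluorescence near 667 nm with spot signal-to-noise ratio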
[8] = test system: Noggin (protein binding on small-molecule microarray); assay: Noggin binders on small-molecule microarray, primary screen, biochemical, 635/667 nm fluorescence (AID 1095); details: 635 nm fluorescence, higher = more signal;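 also: score merges 667 nm feature fluorescence with signal to noise over triplicate slides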
[9] = target: Neurogenic locus notch homolog protein 3 (Homo sapiens) (UniProt Q9UM47); assay: NOTCH3 binders on small-molecule microarray, primary screen, biochemical, 635/667 nm fluorescence (AID 1096); details: NOTCH3 binding, 635 nm fluorescence, higher = more signal
[10] = small-molecule microarray binders of probe aEGFR, primary screen, biochemical, biotinylated probe, 635/667 nm fluorescence (AID 1097); details: higher = more signal;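 also: probe is a biotinylated anti-EGFR antibody binding compounds printed on slides; score combines fluorescence near 667 nm and signal to noise of each spot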
[11] = test system: Plasmodium falciparum Sir2 (PF13_0152, Sir2A); assay: pfSir2 binders on small-molecule microarrays, primary screen, biochemical, small-molecule microarray, 635 nm fluorescence (AID 1098); details: small-molecule microarray binding, fluorescence 635 nm; higher = more signal;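 also: score merges spot fluorescence intensity with its signal-to-noise ratio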
[12] = small-molecule microarray binders of probe aDKK1, primary screen, biochemical, biotinylated probe, 635/667 nm fluorescence (AID 1099); details: higher = more signal;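 also: score merges 667nm spot fluorescence with signal to noise across triplicate slides; reference of the scale not given here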
[13] = small-molecule microarray binders of probe aCHRDL2, primary screen, biochemical, biotinylated probe, 635/667 nm fluorescence (AID 1100); details: higher = more signal
[14] = splicing luciferase reporter signal modulators, primary screen, spliceosome inhibition project, cell-based, HEK293, splice +/- reporter (AID 1101); details: luminescence, 24 h, higher = more signal, called active from +8 up or from −8 down;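 also: HEK293 cells carrying a splicing-competent luciferase reporter gene; test concentration not given here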
[15] = target: Fibroblast growth factor 10 (Homo sapiens) (UniProt O15520); assay: FGF10 binders on small-molecule microarrays, primary screen, biochemical, small-molecule microarray, 635 nm fluorescence (AID 1102); details: FGF10 binding, fluorescence 635 nm, higher = more signal
[16] = test system: glycogen synthase kinase-3 (GSK3A per assay name; protocol says GSK3B); assay: GSK3 binders on small-molecule microarrays, primary screen, biochemical, small-molecule microarray, 635 nm fluorescence, GSK3A (AID 1103); details: small-molecule microarray binding, fluorescence 635 nm; higher = more signal; also: the record names both GSK3A and GSK3B
[17] = target: Epidermal growth factor receptor (Homo sapiens) (UniProt P00533); assay: EGFR binders on small-molecule microarrays, primary screen, biochemical, small-molecule microarray, 635 nm fluorescence (AID 1104); details: EGFR binding, higher = more signal;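 also: score merges 667 nm emission intensity with spot signal to noise over triplicate slides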
[18] = target: Follistatin-related protein 3 (Homo sapiens) (UniProt O95633); assay: FSTL3 binders on small-molecule microarrays, primary screen, biochemical, small-molecule microarray, 635 nm fluorescence (AID 1105); details: FSTL3 binding, higher = more signal;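 also: score merges emission near 667 nm and signal to noise per printed spot across three slides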
[19] = target: Dickkopf-related protein 1 (Homo sapiens) (UniProt O94907); assay: DKK1 binders on small-molecule microarrays, primary screen, biochemical, small-molecule microarray, 635 nm fluorescence scan (AID 1106); details: DKK1 binding, higher = more signal;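 also: score merges emission near 667 nm with signal to noise over three replicate slides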
[20] = test system: Inhibin beta A chain (activin A); assay: INHBA (activin A) binders on microarrays, primary screen, biochemical, small-molecule microarray, 635 nm fluorescence scan (AID 1107); details: small-molecule microarray binding, higher = more signal;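 also: mouse activin A protein probed at 4.33 µg/mL on printed slides; score merges bound-protein fluorescence near 667 nm with spot signal-to-noise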

Chain of Epidermal growth factor receptor (Homo sapiens) (P00533 whole entry, looked up): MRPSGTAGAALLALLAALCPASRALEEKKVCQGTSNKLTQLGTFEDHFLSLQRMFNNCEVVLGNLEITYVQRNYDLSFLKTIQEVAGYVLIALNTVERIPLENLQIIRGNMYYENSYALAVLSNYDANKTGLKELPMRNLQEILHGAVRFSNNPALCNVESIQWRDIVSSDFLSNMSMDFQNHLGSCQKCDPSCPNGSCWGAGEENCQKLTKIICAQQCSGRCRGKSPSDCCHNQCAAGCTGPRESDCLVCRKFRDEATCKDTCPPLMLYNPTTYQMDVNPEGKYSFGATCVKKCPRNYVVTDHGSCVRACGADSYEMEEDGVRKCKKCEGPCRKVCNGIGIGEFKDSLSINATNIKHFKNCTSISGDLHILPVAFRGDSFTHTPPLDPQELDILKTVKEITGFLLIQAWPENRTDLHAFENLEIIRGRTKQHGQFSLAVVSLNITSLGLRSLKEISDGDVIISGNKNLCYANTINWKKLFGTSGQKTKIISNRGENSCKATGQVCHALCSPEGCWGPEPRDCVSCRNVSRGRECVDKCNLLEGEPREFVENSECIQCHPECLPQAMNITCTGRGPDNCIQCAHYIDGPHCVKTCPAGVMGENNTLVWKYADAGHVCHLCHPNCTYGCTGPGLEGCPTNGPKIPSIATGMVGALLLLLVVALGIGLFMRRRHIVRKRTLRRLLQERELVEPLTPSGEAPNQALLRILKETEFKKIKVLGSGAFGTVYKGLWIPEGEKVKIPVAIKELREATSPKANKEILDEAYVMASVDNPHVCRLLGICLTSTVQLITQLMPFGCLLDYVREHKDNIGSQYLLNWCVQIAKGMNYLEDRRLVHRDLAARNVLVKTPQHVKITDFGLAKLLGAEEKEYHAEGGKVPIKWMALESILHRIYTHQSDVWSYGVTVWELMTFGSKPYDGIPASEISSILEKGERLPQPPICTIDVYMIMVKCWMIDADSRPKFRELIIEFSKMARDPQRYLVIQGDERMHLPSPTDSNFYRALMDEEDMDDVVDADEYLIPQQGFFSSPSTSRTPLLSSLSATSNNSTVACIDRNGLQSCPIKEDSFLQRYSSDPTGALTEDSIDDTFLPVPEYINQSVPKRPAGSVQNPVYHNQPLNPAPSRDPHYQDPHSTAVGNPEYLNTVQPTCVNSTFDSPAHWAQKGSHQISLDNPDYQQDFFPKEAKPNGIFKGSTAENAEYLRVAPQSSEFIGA
Chain of Dickkopf-related protein 1 (Homo sapiens) (O94907 whole entry, looked up): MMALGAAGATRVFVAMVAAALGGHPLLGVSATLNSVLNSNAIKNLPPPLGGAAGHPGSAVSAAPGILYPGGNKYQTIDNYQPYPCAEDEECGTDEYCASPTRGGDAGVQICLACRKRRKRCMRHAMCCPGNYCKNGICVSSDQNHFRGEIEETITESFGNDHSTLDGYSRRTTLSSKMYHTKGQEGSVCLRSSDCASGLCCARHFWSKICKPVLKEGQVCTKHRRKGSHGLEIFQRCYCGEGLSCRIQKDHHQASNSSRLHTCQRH
Chain of Follistatin-related protein 3 (Homo sapiens) (O95633 whole entry, looked up): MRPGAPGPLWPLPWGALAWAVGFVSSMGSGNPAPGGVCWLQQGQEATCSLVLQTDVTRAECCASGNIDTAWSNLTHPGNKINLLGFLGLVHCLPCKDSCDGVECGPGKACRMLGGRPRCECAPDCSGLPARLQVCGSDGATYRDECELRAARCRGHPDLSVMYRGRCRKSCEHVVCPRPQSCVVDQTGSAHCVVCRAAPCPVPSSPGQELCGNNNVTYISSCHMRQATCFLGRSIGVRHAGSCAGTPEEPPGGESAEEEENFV
Chain of Fibroblast growth factor 10 (Homo sapiens) (O15520 whole entry, looked up): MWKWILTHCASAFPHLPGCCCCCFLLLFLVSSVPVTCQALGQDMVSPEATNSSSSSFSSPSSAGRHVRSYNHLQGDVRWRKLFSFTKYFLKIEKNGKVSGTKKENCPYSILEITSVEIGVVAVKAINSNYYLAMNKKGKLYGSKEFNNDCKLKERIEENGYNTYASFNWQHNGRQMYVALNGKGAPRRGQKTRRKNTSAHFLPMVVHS
Chain of Neurogenic locus notch homolog protein 3 (Homo sapiens) (Q9UM47 whole entry, looked up): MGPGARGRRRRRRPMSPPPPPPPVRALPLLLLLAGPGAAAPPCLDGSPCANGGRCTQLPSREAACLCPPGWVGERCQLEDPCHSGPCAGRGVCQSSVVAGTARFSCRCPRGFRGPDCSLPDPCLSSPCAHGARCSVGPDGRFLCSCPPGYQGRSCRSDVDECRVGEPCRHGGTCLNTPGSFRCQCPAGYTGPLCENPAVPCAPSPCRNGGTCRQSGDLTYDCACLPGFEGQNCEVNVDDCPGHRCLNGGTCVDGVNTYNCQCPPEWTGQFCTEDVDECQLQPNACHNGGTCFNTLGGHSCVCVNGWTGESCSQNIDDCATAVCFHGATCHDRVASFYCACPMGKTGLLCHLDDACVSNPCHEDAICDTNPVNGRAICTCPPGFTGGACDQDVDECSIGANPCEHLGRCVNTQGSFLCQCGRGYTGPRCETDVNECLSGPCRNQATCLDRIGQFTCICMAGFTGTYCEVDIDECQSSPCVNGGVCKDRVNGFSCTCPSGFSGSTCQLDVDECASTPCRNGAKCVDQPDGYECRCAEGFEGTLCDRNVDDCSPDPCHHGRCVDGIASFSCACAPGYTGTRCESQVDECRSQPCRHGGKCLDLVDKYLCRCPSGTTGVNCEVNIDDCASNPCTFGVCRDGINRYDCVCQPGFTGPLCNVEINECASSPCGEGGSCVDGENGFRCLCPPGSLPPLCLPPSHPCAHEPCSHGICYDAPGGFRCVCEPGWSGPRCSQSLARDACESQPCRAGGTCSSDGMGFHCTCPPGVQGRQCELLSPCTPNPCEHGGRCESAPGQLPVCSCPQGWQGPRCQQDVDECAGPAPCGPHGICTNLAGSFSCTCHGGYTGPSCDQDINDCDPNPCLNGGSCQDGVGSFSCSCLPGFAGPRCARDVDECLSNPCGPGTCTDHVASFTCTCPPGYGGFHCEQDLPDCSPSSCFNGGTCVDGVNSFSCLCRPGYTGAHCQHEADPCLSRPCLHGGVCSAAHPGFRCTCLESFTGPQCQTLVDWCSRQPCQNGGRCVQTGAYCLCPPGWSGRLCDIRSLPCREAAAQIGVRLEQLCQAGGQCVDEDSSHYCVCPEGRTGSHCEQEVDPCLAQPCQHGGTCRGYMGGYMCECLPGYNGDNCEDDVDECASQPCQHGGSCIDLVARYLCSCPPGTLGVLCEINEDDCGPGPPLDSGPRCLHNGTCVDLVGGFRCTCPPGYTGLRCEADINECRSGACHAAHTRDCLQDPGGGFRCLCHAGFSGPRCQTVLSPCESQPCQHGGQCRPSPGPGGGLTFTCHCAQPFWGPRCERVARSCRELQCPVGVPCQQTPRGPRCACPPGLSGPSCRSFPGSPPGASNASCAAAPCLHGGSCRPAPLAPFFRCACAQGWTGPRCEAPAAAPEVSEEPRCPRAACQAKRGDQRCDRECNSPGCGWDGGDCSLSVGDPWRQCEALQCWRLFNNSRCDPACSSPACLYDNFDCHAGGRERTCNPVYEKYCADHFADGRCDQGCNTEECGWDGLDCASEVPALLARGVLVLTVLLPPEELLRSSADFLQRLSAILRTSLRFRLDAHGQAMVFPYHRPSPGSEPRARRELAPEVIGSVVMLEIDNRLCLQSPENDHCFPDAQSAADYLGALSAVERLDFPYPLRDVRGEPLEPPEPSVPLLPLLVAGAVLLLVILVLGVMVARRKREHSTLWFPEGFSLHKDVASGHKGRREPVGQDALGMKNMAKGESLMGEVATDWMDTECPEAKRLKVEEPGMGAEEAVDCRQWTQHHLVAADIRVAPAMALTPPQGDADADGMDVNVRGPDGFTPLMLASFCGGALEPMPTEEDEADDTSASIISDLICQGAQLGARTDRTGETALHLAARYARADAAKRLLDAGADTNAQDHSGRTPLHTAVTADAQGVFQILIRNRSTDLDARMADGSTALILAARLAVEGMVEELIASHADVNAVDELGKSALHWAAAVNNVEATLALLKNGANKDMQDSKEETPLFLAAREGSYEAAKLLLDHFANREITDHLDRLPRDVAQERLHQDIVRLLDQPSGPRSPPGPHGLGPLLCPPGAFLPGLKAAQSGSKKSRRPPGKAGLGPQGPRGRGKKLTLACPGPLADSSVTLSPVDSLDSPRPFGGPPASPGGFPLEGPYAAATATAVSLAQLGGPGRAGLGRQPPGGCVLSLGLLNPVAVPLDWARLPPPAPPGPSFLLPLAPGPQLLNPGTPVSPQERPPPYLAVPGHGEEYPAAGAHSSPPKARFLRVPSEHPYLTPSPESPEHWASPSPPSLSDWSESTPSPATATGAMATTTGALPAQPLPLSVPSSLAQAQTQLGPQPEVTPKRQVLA
Chain of Torsin-1A-interacting protein 2 (Homo sapiens) (Q8NFQ8 whole entry, looked up): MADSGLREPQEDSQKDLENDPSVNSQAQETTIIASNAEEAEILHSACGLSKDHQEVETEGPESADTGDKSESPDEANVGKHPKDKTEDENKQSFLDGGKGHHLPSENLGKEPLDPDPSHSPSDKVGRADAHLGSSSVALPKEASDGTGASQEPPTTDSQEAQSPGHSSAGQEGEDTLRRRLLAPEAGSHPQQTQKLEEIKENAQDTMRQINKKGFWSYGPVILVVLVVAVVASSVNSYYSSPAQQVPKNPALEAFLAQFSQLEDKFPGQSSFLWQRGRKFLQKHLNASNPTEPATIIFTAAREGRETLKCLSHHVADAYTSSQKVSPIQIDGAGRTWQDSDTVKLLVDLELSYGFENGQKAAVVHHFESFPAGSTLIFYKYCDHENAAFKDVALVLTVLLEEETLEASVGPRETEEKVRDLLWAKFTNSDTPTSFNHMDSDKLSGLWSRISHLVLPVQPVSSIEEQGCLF

| Structure (SMILES) | composite z-score [1] | z-score [2] | z-score [3] | z-score [4] | composite z-score [5] | z-score [6] | composite z-score [7] | composite z-score [8] | composite z-score [9] | composite z-score [10] | composite z-score [11] | composite z-score [12] | composite z-score [13] | z-score [14] | composite z-score [15] | composite z-score [16] | composite z-score [17] | composite z-score [18] | composite z-score [19] | composite z-score [20] |
| --- | --- | --- | --- | --- | --- | --- | --- | --- | --- | --- | --- | --- | --- | --- | --- | --- | --- | --- | --- | --- |
| CN(C)CCCNC(=O)[C@@H]1c2ccccc2C(=O)N(Cc2ccccc2C(F)(F)F)[C@H]1c1ccc(CO)cc1 | 0.986 | 0.0389 (inactive) | -1.28 (inactive) | -0.461 (inactive) | 0.767 | 1.53 (inactive) | 0.0518 | -0.396 | -0.704 | -0.213 | -0.722 | 0.908 | 0.706 | 0.0896 (inactive) | -0.728 | 0.355 | -0.899 | -0.58 | -0.759 | 0.764 |
| CCOC(=O)C[C@H]1[C@H](OC(=O)Cc2ccc3c(c2)OCO3)[C@@H](NC(=O)c2ccc3ccccc3n2)c2cc(OCCCO)ccc2N1C(=O)Cc1ccc(OC)cc1 | 0.742 | -2.25 (inactive) | 0.154 (inactive) | -0.107 (inactive) | 1.34 | 0.647 (inactive) | 0.0071 | 1.25 | 0.55 | -0.103 | 0.435 | 0.0621 | 0.195 | -1.8 (inactive) | 0.438 | 0.25 | -0.374 | 0.882 | 0.163 | 0.257 |
| C=CCNC(=O)[C@H]1[C@@H]2C(=O)O[C@@H](c3ccccc3)[C@@H](c3ccccc3)N2[C@@H](c2ccccc2OCCO)[C@]12C(=O)N(C(=O)OCCOC)c1ccc(C#Cc3ccc(OC)cc3)cc12 | 1.55 | 2.2 (inactive) | 0.823 (inactive) | 6.52 (inactive) | 2.94 | 0.769 (inactive) | -0.0998 | 0.173 | 0.647 | -0.092 | 0.801 | 0.256 | 0.581 | 0.522 (inactive) | 0.654 | 1.06 | 0.301 | 0.0527 | -0.163 | 0.032 |
| O=C(N1CCOCC1)[C@@]1(Cc2ccccc2)COC(c2ccc(OCCCO)cc2)=N1 | 0.88 | -0.731 (inactive) | -5.55 (inactive) | -1.39 (inactive) | 2.95 | 2.88 (inactive) | 0.588 | -0.622 | 0.116 | 0.518 | 0.666 | 1.23 | 0.84 | -0.694 (inactive) | 0.132 | 0.983 | -0.309 | -0.65 | -0.161 | 0.573 |
| COc1ccc(C(O)C2C=CC3C(=O)N(c4ccccc4)C(=O)C3N2Nc2ccc([N+](=O)[O-])cc2)c2ccccc12 (stereo not given) | 1.53 | -0.861 (inactive) | 1.68 (inactive) | 2.3 (inactive) | 3.38 | -0.824 (inactive) | 0.0798 | -0.268 | 1.07 | -0.0076 | 1.2 | 0.662 | 0.88 | -0.707 (inactive) | 0.981 | 1.32 | 0.385 | 1 | 0.226 | 0.642 |
| O=C(NC1CC1)[C@@H]1c2ccccc2C(=O)N(CC23CC4CC(CC(C4)C2)C3)[C@H]1c1ccc(CO)cc1 | 1.53 | -0.706 (inactive) | -0.682 (inactive) | -0.437 (inactive) | 3.15 | -0.103 (inactive) | -0.2 | 1.47 | 1.02 | 0.0201 | 0.728 | -0.226 | -0.0162 | -0.724 (inactive) | 1.41 | 1.32 | 1.03 | 1.43 | 1.28 | 0.372 |
| COC(=O)[C@@]1(Cc2ccc(F)cc2)[C@H]2c3cc(C(=O)N(C)C)n(C)c3C[C@H]2CN1C(=O)c1ccccc1 | -0.97 | 0.0108 (inactive) | 0.476 (inactive) | 0.08 (inactive) | 2.54 | -0.339 (inactive) | 0.519 | -0.608 | 0.381 | 0.383 | 0.0911 | 0.903 | 0.885 | -0.84 (inactive) | 0.414 | -0.489 | -0.286 | -0.125 | -0.615 | 0.468 |
| COC(=O)[C@@]1(Cc2ccccc2)N=C(c2ccc(OCCCO)cc2)O[C@H]1c1ccccc1CN=[N+]=[N-] | 1.55 | -0.605 (inactive) | -0.129 (inactive) | 29.9 (active) | 2.27 | 1.62 (inactive) | -0.0747 | 1.05 | 0.129 | 0.0267 | 1.61 | 0.287 | 0.652 | 12.9 (active) | 0.722 | 0.893 | -0.0505 | 0.323 | 0.21 | 1.09 |
| COc1ccc([Si](C)(C)[C@@H]2[C@@H](CC(=O)N3Cc4ccccc4C[C@H]3CO)O[C@]3(C(=O)N(Cc4cccc(N5CCOC5=O)c4)c4ccccc43)[C@H]2C)cc1 | 1.56 | -1.45 (inactive) | 0.837 (inactive) | 1.77 (inactive) | 1.15 | 0.742 (inactive) | -0.121 | 1.42 | 1.12 | -0.0972 | 1.21 | -0.503 | -0.562 | -0.589 (inactive) | 0.628 | 0.717 | 1.01 | 1.37 | 1.21 | 0.792 |
| COc1ccc([Si](C)(C)[C@@H]2[C@@H](CC(=O)N(CCO)Cc3ccccc3)O[C@]3(C(=O)N(Cc4ccc(I)cc4)c4ccccc43)[C@H]2C)cc1 | 1.55 | 0.383 (inactive) | 1.53 (inactive) | 2.57 (inactive) | -0.0159 | 1.26 (inactive) | 0.408 | 1.63 | 1.12 | 0.338 | 0.625 | 0.346 | 0.351 | -2.35 (inactive) | 1.1 | 0.301 | 1.03 | 1.37 | 1.2 | 1.58 |
